# Reference: PubChem BioAssay
# “And” between values parts separate entries of the source, which are not always exact repeats. Equal values may be shown once. The source made the active and inactive calls.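 Rule for the calls, unless noted: active = normalized viability below 100% at a tested concentration; inactive = the rest.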
# How the values were obtained:
# [1] = liver-stage malaria parasite growth inhibition, primary screen, cell-based, HepG2, luciferase luminescence, HepG2 viability (AID 624349; in the data active = parasite load remaining mostly below about 12%, no sharp cut-off; inactive = mostly above about 10%;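 note: 100% = mean of DMSO negative control wells on the same plate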); settings: P. berghei liver stage in HepG2, luciferase luminescence, concentration not given here; parasite load remaining: stronger effect = lower value; viability: measured here: HepG2 viability without parasites
# [2] = stimulators of nuclear beta-catenin in C2C12, primary screen, imaging, WNT3A-conditioned medium, mouse C2C12, NPC library (AID 1117326; in the data active = nuclear beta-catenin stimulation mostly above about 4.2%, no sharp cut-off; inactive = mostly below about 10%); settings: stronger effect = higher value
# [3] = stimulators of insulin release from INS-1E, primary screen, cell-based, 5 mM glucose, NPC library (AID 1117329;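 active = compound raises insulin release from rat beta cells at 5 mM glucose, no numeric limit stated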); settings: rat INS-1E insulin secretion, at 10 µM, stronger effect = higher value
# [4] = growth inhibition of GSK3B-pretreated HCT116 cells – cell-based, CellTiter-Glo, 0.2 to 20 µM (AID 1117336;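 active = compounds lowering colon cancer cell viability after pretreatment blocking the GSK3B kinase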); settings: HCT116 viability after GSK3B inhibitor, at 20 µM, stronger effect = higher value
# [5] = inhibition of endothelial tube formation, primary screen, imaging, VEGF stimulated, CD31 staining, tube area, NPC library (AID 1117340;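 active = compound that reduces growth-factor-driven endothelial tube area in a mixed cell culture, no cutoff stated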); settings: VEGF-stimulated ADSC/ECFC co-culture, at 10 µM, stronger effect = higher value
# [6] = glucagon-like peptide 1 release enhancers, primary assay, NCI-H716 cell line, NPC library (AID 1117341;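 active = compound raises GLP1 secretion from the human gut endocrine cells, with no numeric limit stated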); settings: NCI-H716 cells, at 10 µM, stronger effect = higher value
# [7] = HCT116 colon cancer cell growth inhibition, primary screen, CellTiter-Glo luminescence, NPC library (AID 1117342;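 active = compounds that lower survival of HCT116 colon cancer cells in the luminescence readout, no numeric limit stated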); settings: at 20 µM (top of the series)
# [8] = CellTiter-Glo luminescent readout of SW480 viability loss, NPC library primary (AID 1117343;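 active = compounds that lower viability of the colon cancer cells in the luminescence readout, with no numeric limit stated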); settings: CellTiter-Glo luminescence; at 20 µM (top of the series) unless noted
# [9] = decreased DLD-1 cellular survival, CellTiter-Glo luminescent readout, NPC compound collection, primary HTS (AID 1117346;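 active = compounds that lower survival of DLD-1 colon cancer cells in the luminescence readout, no cutoff given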); settings: DLD-1 viability, CellTiter-Glo luminescence; at 20 µM (top of the series)
# [10] = differential killing of epithelial or mesenchymal cells, primary screen, imaging, PC-3E GFP, TEM4-18 mCherry, co-culture (AID 1345086;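 active = compounds killing one labelled cell type while sparing the other, by normalised counts and ratio limits, not self-fluorescent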;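 for all read-outs here: cells exposed to compound for 72 h before imaging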;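 for red/green cell ratio (normalised): normalised mesenchymal count divided by normalised epithelial count so high means epithelial killing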); settings: imaging cell counts, at 1 µM; for red/green cell ratio (normalised): actives lie on both sides, counts scaled to control wells, 1 = unselective
# [11] = sensitizers of A549 cells to miR-34 induction, primary screen, imaging, A549 dox-inducible miR-34, nuclei and caspase counts (AID 1347080;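 active = compounds whose cell count with miR-34 switched on is under 0.7 times the count with it off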); settings: A549 miR-34 inducible, Hoechst nuclei count, 48 h
# [12] = survival rescue of mitochondrial mutant cells in low glucose, primary screen, MELAS cybrids, Rieske KO mouse fibroblasts, CellTiter-Glo (AID 1508586;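 active = mean z-score across replicates of 1.96 or higher in either the MELAS or the Rieske mutant cell line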;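 note: z relative to plate mean and SD of compound and empty wells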)
# [13] = ovarian cancer cell viability with rucaparib, profiling panel, oncology-focused library, rucaparib conditional (AID 1508598); settings: patient-derived ovarian cancer cells, CellTiter-Glo viability, 144 h, stronger effect = lower value
# [14] = hESC survival regulators, cell-based (AID 493140; call rule not given here;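 note: cells exposed to compounds for four days before counting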); settings: human embryonic stem cell survival screen; stronger effect = higher value
# [15] = target: NAD(+) hydrolase SARM1 (Homo sapiens) (UniProt Q6SZW1); experiment: SARM1 TIR NADase inhibitors, cell lysate, NAD-Glo luminescence (AID 1508614;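 active = compound whose remaining NAD level is above about 45 nM, limit read from the data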;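 note: higher remaining NAD means stronger inhibition of SARM1 NADase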); settings: SAM-TIR HEK293T lysate NADase, at 1 µM, stronger effect = higher value
# Sequence of NAD(+) hydrolase SARM1 (Homo sapiens) (Q6SZW1 whole entry, looked up): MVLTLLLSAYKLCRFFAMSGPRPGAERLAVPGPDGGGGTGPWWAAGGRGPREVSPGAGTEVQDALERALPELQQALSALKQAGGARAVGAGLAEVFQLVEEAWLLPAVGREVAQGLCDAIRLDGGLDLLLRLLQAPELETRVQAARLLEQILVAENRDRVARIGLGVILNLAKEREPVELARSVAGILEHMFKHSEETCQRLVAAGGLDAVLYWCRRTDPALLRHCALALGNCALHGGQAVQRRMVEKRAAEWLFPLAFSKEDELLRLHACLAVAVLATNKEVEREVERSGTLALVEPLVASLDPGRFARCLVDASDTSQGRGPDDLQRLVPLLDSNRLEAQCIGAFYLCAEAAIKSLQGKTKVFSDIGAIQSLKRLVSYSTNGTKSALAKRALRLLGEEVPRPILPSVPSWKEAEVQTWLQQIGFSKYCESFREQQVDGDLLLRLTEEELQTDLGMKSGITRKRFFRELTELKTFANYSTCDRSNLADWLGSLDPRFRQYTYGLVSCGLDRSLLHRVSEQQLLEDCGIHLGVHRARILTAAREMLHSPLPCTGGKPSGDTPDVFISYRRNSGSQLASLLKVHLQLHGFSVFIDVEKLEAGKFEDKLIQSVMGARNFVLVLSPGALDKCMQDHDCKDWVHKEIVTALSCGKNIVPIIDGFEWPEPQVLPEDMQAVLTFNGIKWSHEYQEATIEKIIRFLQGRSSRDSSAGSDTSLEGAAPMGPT
# [16] = measured here: epithelial PC-3E GFP cell survival
# [17] = measured here: mesenchymal TEM4-18 mCherry cell survival
# [18] = stronger effect = lower value, cell number ratio, induced over uninduced
# [19] = measured here: relative caspase fold change +Dox/-Dox
# [20] = measured here: total cells with miR-34 induction, stronger effect = lower value
# [21] = measured here: total cells without miR-34 induction
# [22] = MELAS cybrid survival, CellTiter-Glo 48 h, stronger effect = higher value
# [23] = Rieske KO mouse fibroblast survival, CellTiter-Glo 72 h
smiles,measurement,setting,value
CN(N=O)C(=O)N[C@@H]1[C@@H](O)[C@H](O)[C@@H](CO)O[C@@H]1O,parasite load remaining,[1],90.3% (inactive) and 138% (inactive) and 42.6% (inactive)
same,viability,[1],97.3% and 74.3% and 97.4%
same,nuclear beta-catenin stimulation,[2]; at 10 µM,0.9% (inactive)
same,nuclear beta-catenin stimulation,"[2]; stimulation, at 2 µM",2.9%
same,insulin secretion stimulation,[3],0.5% (inactive)
same,viability decrease,[4],-5.6% (inactive)
same,tube area decrease,[5],10.3% (inactive)
same,GLP1 secretion stimulation,[6],0.8% (inactive)
same,inhibition of viability,[7],-6.13% (inactive)
same,viability decrease (inhibition),[8],42% (inactive)
same,viability decrease (inhibition),[9],-37.7% (inactive)
same,red/green cell ratio (normalised),[10],1.14 (inactive)
same,normalised cell number,[10]; [16],0.95
same,normalised cell number,[10]; [17],1.08
same,fold change,[11]; [18],0.837 (inactive) and 0.877 (inactive)
same,fold change,[11]; [19],1.24 and 1.12
same,cell count,[11]; [20],8550 and 11000
same,cell count,[11]; [21],10200 and 12600
same,z-score,[12]; [22],0.426 (inactive)
same,z-score,[12]; [23],0.385
same,viability,"[13]; at 0.000305 µM, OCI-C5x cells, with rucaparib 10 µM, 100% = cells with rucaparib alone",107% (inactive)
same,viability,"[13]; at 0.000305 µM, OCI-C5x cells, without rucaparib",111% (inactive)
same,viability,"[13]; at 0.000305 µM, OCI-P5x cells, with rucaparib 20 µM, 100% = cells with rucaparib alone",108% (inactive)
same,viability,"[13]; at 0.000305 µM, OCI-P5x cells, without rucaparib",121% (inactive)
same,viability,"[13]; at 0.00122 µM, OCI-C5x cells, with rucaparib 10 µM, 100% = cells with rucaparib alone",110% (inactive)
same,viability,"[13]; at 0.00122 µM, OCI-C5x cells, without rucaparib",114% (inactive)
same,viability,"[13]; at 0.00122 µM, OCI-P5x cells, with rucaparib 20 µM, 100% = cells with rucaparib alone",101% (inactive)
same,viability,"[13]; at 0.00122 µM, OCI-P5x cells, without rucaparib",115% (inactive)
same,viability,"[13]; at 0.00488 µM, OCI-C5x cells, with rucaparib 10 µM, 100% = cells with rucaparib alone",102% (inactive)
same,viability,"[13]; at 0.00488 µM, OCI-C5x cells, without rucaparib",121% (inactive)
same,viability,"[13]; at 0.00488 µM, OCI-P5x cells, with rucaparib 20 µM, 100% = cells with rucaparib alone",97.2% (active)
same,viability,"[13]; at 0.00488 µM, OCI-P5x cells, without rucaparib",113% (inactive)
same,viability,"[13]; at 0.0195 µM, OCI-C5x cells, with rucaparib 10 µM, 100% = cells with rucaparib alone",111% (inactive)
same,viability,"[13]; at 0.0195 µM, OCI-C5x cells, without rucaparib",114% (inactive)
same,viability,"[13]; at 0.0195 µM, OCI-P5x cells, with rucaparib 20 µM, 100% = cells with rucaparib alone",100% (inactive)
same,viability,"[13]; at 0.0195 µM, OCI-P5x cells, without rucaparib",116% (inactive)
same,viability,"[13]; at 0.0781 µM, OCI-C5x cells, with rucaparib 10 µM, 100% = cells with rucaparib alone",106% (inactive)
same,viability,"[13]; at 0.0781 µM, OCI-C5x cells, without rucaparib",122% (inactive)
same,viability,"[13]; at 0.0781 µM, OCI-P5x cells, with rucaparib 20 µM, 100% = cells with rucaparib alone",104% (inactive)
same,viability,"[13]; at 0.0781 µM, OCI-P5x cells, without rucaparib",112% (inactive)
same,viability,"[13]; at 0.313 µM, OCI-C5x cells, with rucaparib 10 µM, 100% = cells with rucaparib alone",106% (inactive)
same,viability,"[13]; at 0.313 µM, OCI-C5x cells, without rucaparib",126% (inactive)
same,viability,"[13]; at 0.313 µM, OCI-P5x cells, with rucaparib 20 µM, 100% = cells with rucaparib alone",98.9% (active)
same,viability,"[13]; at 0.313 µM, OCI-P5x cells, without rucaparib",113% (inactive)
same,viability,"[13]; at 1.25 µM, OCI-C5x cells, with rucaparib 10 µM, 100% = cells with rucaparib alone",97.9% (active)
same,viability,"[13]; at 1.25 µM, OCI-C5x cells, without rucaparib",109% (inactive)
same,viability,"[13]; at 1.25 µM, OCI-P5x cells, with rucaparib 20 µM, 100% = cells with rucaparib alone",87.8% (active)
same,viability,"[13]; at 1.25 µM, OCI-P5x cells, without rucaparib",105% (inactive)
same,viability,"[13]; at 5 µM, OCI-C5x cells, with rucaparib 10 µM, 100% = cells with rucaparib alone",103% (inactive)
same,viability,"[13]; at 5 µM, OCI-C5x cells, without rucaparib",101% (inactive)
same,viability,"[13]; at 5 µM, OCI-P5x cells, with rucaparib 20 µM, 100% = cells with rucaparib alone",87.3% (active)
same,viability,"[13]; at 5 µM, OCI-P5x cells, without rucaparib",98.1% (active)
COc1cc2c(c(OC)c1OC)-c1ccc(OC)c(=O)cc1[C@@H](NC(C)=O)CC2,survival,[14],0.333 (inactive)
same,nuclear beta-catenin stimulation,[2]; at 10 µM,77.5% (active)
same,nuclear beta-catenin stimulation,"[2]; stimulation, at 2 µM",72.6%
same,insulin secretion stimulation,[3],2.2% (inactive)
same,viability decrease,[4],97.2% (active)
same,tube area decrease,[5],105% (active)
same,GLP1 secretion stimulation,[6],-3.6% (inactive)
same,inhibition of viability,[7],75% (active)
same,viability decrease (inhibition),[8],43.3% (inactive)
same,viability decrease (inhibition),[9],58.2% (active)
same,red/green cell ratio (normalised),[10],1.19 (inactive)
same,normalised cell number,[10]; [16],0.19
same,normalised cell number,[10]; [17],0.23
same,fold change,[11]; [18],1.43 (inactive) and 1.18 (inactive) and 0.984 (inactive)
same,fold change,[11]; [19],1.13 and 1.5 and 0.402
same,cell count,[11]; [20],1890 and 1930 and 1700
same,cell count,[11]; [21],1330 and 1630 and 1730
same,z-score,[12]; [22],-2.22 (inactive)
same,z-score,[12]; [23],-0.272
same,remaining NAD,[15],10 nM (inactive)
CC(=O)NCCCS(=O)(=O)O,nuclear beta-catenin stimulation,[2]; at 10 µM,-1.9% (inactive)
same,nuclear beta-catenin stimulation,"[2]; stimulation, at 2 µM",-0.8%
same,insulin secretion stimulation,[3],-0.1% (inactive)
same,viability decrease,[4],-7.6% (inactive)
same,tube area decrease,[5],3.7% (inactive)
same,GLP1 secretion stimulation,[6],-1.3% (inactive)
same,inhibition of viability,[7],1.8% (inactive)
same,viability decrease (inhibition),[8],4.2% (inactive)
same,viability decrease (inhibition),[9],-2% (inactive)
same,red/green cell ratio (normalised),[10],0.97 (inactive)
same,normalised cell number,[10]; [16],1
same,normalised cell number,[10]; [17],0.97
same,fold change,[11]; [18],0.904 (inactive)
same,fold change,[11]; [19],0.789
same,cell count,[11]; [20],8720
same,cell count,[11]; [21],9650
same,z-score,[12]; [22],-0.172 (inactive)
same,z-score,[12]; [23],0.0861
same,remaining NAD,[15],10 nM (inactive)
